Source: PubChem
BoNT F protease: blocks Botulinum neurotoxin F light chain protease. Multiplex microsphere protease cleavage assay, flow cytometry. inhibition, % at 10 µM. 0.22% of 360,000 active; in the data active = inhibition above about 35%, passing the limit was not always enough; inconclusive = no clear call, values can overlap the other calls; note: plate controls were buffer without enzyme for full effect and enzyme alone for no effect
BoNT A protease: blocks Botulinum neurotoxin A light chain protease; multiplex microsphere protease substrate cleavage, flow cytometry; inhibition, % at 10 µM; 0.17% of 360,000 active; note: plate controls were buffer without enzyme for full effect and enzyme alone for no effect
Autofluor counter: compound fluorescence in toxin protease inhibitor counterscreen | compound autofluorescence counterscreen, microsphere flow cytometry; stronger effect = higher value | fluorescence intensity (no concentration beside the values) | 3.1% of 360,000 active; in the data active = fluorescence intensity above about 16000; inconclusive = no clear call, values can overlap the other calls
MazF activator: MazEF (E. coli) toxin RNase activation; 0.32% of 350,000 active; P0AE70; activation, % at 20 µM; FAM/BHQ RNA-DNA oligo cleavage fluorescence, 5 h; in the data active = activation above about 50%
Anthrax LF prot: inhibitors of Bacillus anthracis lethal factor protease | P15917 | multiplex microsphere protease cleavage assay, LF | inhibition, % at 10 µM | 0.12% of 360,000 active | AID 588501; note: plate controls were buffer without enzyme for full effect and enzyme alone for no effect
* hit, by the source's call; ? = inconclusive; · = no result given. A selection: hits, their analogues and other compounds. The true share with any hit is near 3.6%. Cut-off read from the data, not from the text of the source, unless noted: active = inhibition above about 30%; inconclusive = no clear call, values can overlap the other calls; inactive = below that.

SMILES	BoNT F protease	BoNT A protease	Autofluor counter	MazF activator	Anthrax LF prot
CCCCS/C(=C(/C#N)C(N)=O)c1cc2c([nH]1)CCCC2	0	?	22456*	7	-3
CC1CCCCC12NC(=O)N(CC(=O)NCc1ccccc1Cl)C2=O (stereo not given)	1	1	3646	-3	7
Nc1cc(S(=O)(=O)N2CCOCC2)ccc1N1CCCCC1	-5	0	4092	3	1
O=C(Nc1cccc(Cl)c1)Nc1ccccc1C(=O)O	-30	-8	8318	-4	5
CCN1C(=O)C(CC(=O)NCc2ccc(Cl)cc2)N(CC)C1=O (stereo not given)	-1	-1	20390*	10	0
C/C=C/Cn1c(Br)nc2c1c(=O)[nH]c(=O)n2C	1	1	22506*	-5	-4
COC(=O)C1C(=O)C2=C(CC1C)NC(C)=C(C(=O)OC(C)C)C2c1ccc(OC)c(O)c1 (stereo not given)	3	1	22658*	5	2
CN(C)c1ccc(/C=C(/NC(=O)c2ccccc2)C(=O)N2CCCC2)cc1	-1	0	6148	59*	1
Cc1ccc(C2=[N+]([O-])C3(CCCCC/C3=N\NC(N)=O)N(O)C2(C)C)o1 (stereo not given)	-3	0	2485	10	3
COC(CN(C)C(=O)C1CCCN(S(=O)(=O)c2ccc3c(c2)oc(=O)n3C)C1)OC (stereo not given)	0	-1	4054	-12	0
O=C(CCCCC(=O)NCCCc1ccccc1)NCCCc1ccccc1	?	-4	4073	-2	-5
COc1cc(C(=O)Oc2ccccc2)ccc1OCc1c(C)noc1C	-3	0	4421	-1	1
O=C(N/N=C/c1cccc(Cl)c1Cl)Nc1ccccc1	4	0	11180	-1	-4
Clc1ccc(-c2noc(COc3ccccc3)n2)cc1	1	2	22341*	-18	-3
Cc1cccc(OCCCn2ccnc2)c1	-2	?	21296*	3	-2
CCCCOc1ccc(C(=O)N2CCCC2)cc1	-1	?	16482*	6	0
O=S(=O)(c1ccc(Cl)cc1)N1CCC(n2cnc3cc(C(F)(F)F)ccc32)CC1	-2	-1	16517*	5	0
Fc1ccccc1/C=C1\CCCC2=C1Nc1nnnn1C2c1ccccc1F (stereo not given)	1	0	22685*	-2	1
COCCN(C(=O)c1csnn1)C(C(=O)NC1CCCCC1)c1sccc1C (stereo not given)	-2	0	23376*	8	2
CC1CN(Cc2c(O)ccc3c(=O)c(-c4ccccc4Cl)coc23)CC(C)O1 (stereo not given)	5	-2	2854	2	1
CC1Oc2ccccc2N(CC(=O)NCCCN2CCOCC2)C1=O (stereo not given)	-1	0	5930	-2	-1
N#Cc1nc(-c2ccc(F)cc2)oc1NCc1ccccc1	1	0	3976	2	-6
CCOC(=O)c1sc2nc(CC(=O)OC)nc(NCCN(CC)CC)c2c1C	2	3	18785*	5	-3
CC1CCN(c2nc3nonc3nc2N2CCC(C)CC2)CC1	-2	?	21212*	0	-2
Cc1ccc(N2CC(C(=O)NCCN3CCOCC3)CC2=O)cc1C (stereo not given)	15	4	4407	3	-6
SMILES	BoNT F protease	BoNT A protease	Autofluor counter	MazF activator	Anthrax LF prot
CCCCn1ccnc1C(=O)c1cccc(S(=O)(=O)N2CC(C)CC(C)C2)c1 (stereo not given)	-4	0	16271*	-10	-8
CC(=O)NCCn1c(SCc2ccc(C)cc2C)nc2ccccc2c1=O	-1	-2	23483*	-4	-2
O=C(NCc1ccccc1)C1CCCN(C(=O)Nc2ccccc2)C1 (stereo not given)	-5	?	20689*	-5	-6
O=C(Nc1cccnc1)c1c(F)cccc1F	-3	?	16636*	4	-4
Cc1cc(N2CCC(C)CC2)c(F)cc1[N+](=O)[O-]	-2	-1	24078*	-10	1
N#CC1(NC(=O)Cn2cc(C(F)(F)F)ccc2=O)CCCC1	4	0	4116	4	-7
COc1ccccc1-c1cc(C(=O)NCCN2CCOCC2)no1	3	0	11229	2	-1
CC(=O)NCCn1c(SCC(=O)c2ccc(Cl)cc2)nc2ccccc2c1=O	-6	?	21199*	-32	0
COc1cccc(CNS(=O)(=O)c2ccc3c(c2)C(C)(C)C(=O)N3C)c1	-2	-3	5214	1	-1
O=C(CSc1nnc(SCc2cccc3ccccc23)s1)c1ccc2c(c1)OCO2	3	6	19293*	-5	0
NNC(=O)c1cn2ccccc2n1	1	?	19411*	1	-5
CN(C(=O)c1ccc(NC(=O)Cc2cccc(NC(=O)C3CCN(C(=O)C4CCCC4)CC3)c2)cc1)C1CC1	2	0	3575	1	2
CCOC(=O)C1(C)CCCCCN1C(=O)c1ccc(Cl)nc1 (stereo not given)	6	0	3550	·	1
COc1ccccc1NC(=O)CN1CCN(c2ccccn2)CC1	-1	-1	20530*	-4	-2
O/N=C(/c1ccccc1)c1cc2cc(Br)cc(Br)c2o1	10	0	3708	-15	30*
O=C(CCCN1C(=O)c2cccc3cccc(c23)C1=O)NCc1cccnc1	1	0	3841	5	-3
Cc1nn(Cc2c(F)c(F)c(F)c(F)c2F)c(C)c1NC(=O)c1c([N+](=O)[O-])c(C)nn1C	-13	-1	8510	1	-3
C/C(=N\O)C(C)(C)Nc1ccc(Br)cc1	·	·	·	53*	·
CCc1noc(C)c1C(=O)NCCN1C(=O)S/C(=C\c2ccccc2F)C1=O	-3	0	3479	-3	-2
Cc1cc(C(=O)N2CCN(c3ncccn3)CC2)sc1-c1ccccc1	-4	?	24354*	-3	-2
O=C1CCN(S(=O)(=O)c2cc(C(F)(F)F)ccc2Cl)CC1	0	0	3590	-5	-2
O=C1CCCC/C1=C\Nc1ccccc1C(=O)O	10	6	19879*	1	-2
CCOC(=O)c1c(NC(=O)Nc2ccc(C)cc2)sc2c1CCN(C)C2	-52	-6	4528	50*	10
CCCCCC1CC(/C(C)=N/NC(N)=O)OC1=O (stereo not given)	0	0	3290	5	2
Cc1cc(=O)oc2cc(O)cc(O)c12	-1	0	5129	-8	-7
COCCNC(=O)c1ccc2c(=O)n(Cc3ccco3)c(SCC(=O)NC3CCCCC3)nc2c1	2	-1	9333	9	-14
O=C(N/N=C/c1c(O)ccc2ccccc12)Nc1ccccc1	·	·	·	-5	·
CCCCCCCCNC(=O)CCNC(=O)c1ccc(C(C)(C)C)cc1	-3	-2	16679*	-1	-4
COc1ccc2oc(C(=O)Nc3ccc(N4CCOCC4)cc3)c(C)c2c1	?	-3	5906	1	?
NNC(=O)c1cccn(Cc2ccc(Cl)cc2Cl)c1=O	2	1	3096	-6	11
